Here are results for nine molecules from PubChem BioAssay.

Active and inactive are the calls of the source. Unless noted, how the calls were made is not given here.

Experiment [1] is described as follows: HepG2 liver cancer cell viability effects, profiling panel, resazurin fluorescence, 24 h, PK04 Diversity Set (AID 1172). The conditions noted are these: higher = more signal.
Experiment [2] is described as follows: basal S. cerevisiae growth modulation, no modifier, primary screen, OD600, strain BY4716, 24 h, basal condition (AID 1173). The note with it: OD600, 24 h, higher = more signal, called active from +8 up or from −8 down.
The nature of experiment [3]: MM1S myeloma cell viability, profiling panel, resazurin fluorescence, basal, 24 h, PK04 Diversity Set (AID 1174).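 Further: MM1S multiple myeloma cell line.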 The note with it: higher = more signal, called active from +8 up or from −8 down. (Resazurin is reduced to fluorescent resorufin, in cell work by metabolically active cells.)
Experiment [4] addresses Dihydroorotate dehydrogenase (quinone), mitochondrial (Plasmodium falciparum (isolate 3D7)) (UniProt Q08210). Briefly: PfDHODH enzyme inhibitors, primary screen, biochemical, C-terminal His tag, absorbance 600 nm (AID 1175).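 Further: recombinant parasite enzyme with a five histidine tag at its C terminus.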 The note with it: DCIP absorbance 600 nm, higher = more signal, called active from +8 up or from −8 down.
Experiment [5] in a line: P. aeruginosa biofilm formation inhibitors, primary screen, strain PAO1, LB-PBS medium, absorbance 600 nm (AID 1176). The note with it: P. aeruginosa PAO1 growth/biofilm, A600, 12 h; higher = more signal.
Experiment [6] can be described thus: S. cerevisiae RM11-1a growth modifiers, primary screen, strain RM11-1a, OD600, basal, 24 h (AID 1177).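 Further: cultures grown under basal conditions with no added stressor.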 The conditions noted are these: OD600, 24 h, higher = more signal, called active from +8 up or from −8 down.
Experiment [7] is described as follows: E. coli acrAB mutant growth effects, primary screen, E. coli filamentation inducers, strain DRC39, OD650, 24 h (AID 1178).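 Further: growth measured as culture turbidity by optical density at 650 nm.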 The conditions noted are these: higher = more signal, called active from +8 up or from −8 down.
Experiment [8] can be described thus: E. coli acrAB mutant growth effects, primary screen, E. coli filamentation inducers, strain DRC39, OD650, 48 h (AID 1179).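 Further: screen aims at cell division blockers that make cells filament.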 The note with it: E. coli DRC39 delta-acrAB growth, higher = more signal, called active from +8 up or from −8 down.
Experiment [9] is described as follows: RPMI8226 myeloma cell viability, profiling panel, resazurin fluorescence, basal, 24 h, PK04 Diversity Set (AID 1180).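 Further: RPMI8826 multiple myeloma cell line at 5000 cells per well.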 The conditions noted are these: higher = more signal.
Experiment [10] concerns the target E3 ubiquitin-protein ligase XIAP (Homo sapiens) (UniProt P98170). Briefly: XIAP binders, primary screen, biophysical, small-molecule microarray, fluorescence 635 nm (AID 1181).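 Further: score merges 667 nm emission and signal to noise over triplicate slides.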 The conditions noted are these: small-molecule microarray binding, higher = more signal.
Experiment [11] concerns XIP peptide (Xip251-270) binding. Briefly: small-molecule binders of XIP peptide, primary screen, biochemical, small-molecule microarray, fluorescence 635/667 nm, 0.1 µg/mL protein (AID 1182). The conditions noted are these: fluorescent protein binding, 635 nm, higher = more signal, called active from +8 up or from −8 down.
Experiment [12] relates to XIP peptide (Xip251-270). Kind of experiment: small-molecule binders of XIP peptide, primary screen, biochemical, small-molecule microarray, fluorescence 635/667 nm, 0.5 µg/mL protein (AID 1183). The conditions noted are these: small-molecule microarray binding, fluorescence 635 nm; higher = more signal.
Experiment [13] is described as follows: Plasmodium falciparum growth inhibition, primary screen, strain 3D7, DAPI fluorescence, 100 nL (AID 1184).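 Further: parasites grown inside human red blood cells in medium with human serum.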 The conditions noted are these: P. falciparum 3D7 growth, 3 d, higher = more signal.
Experiment [14] deals with Homeobox protein Hox-A13 (Mus musculus) (UniProt Q62424). Kind of experiment: inhibitors of HoxA13-DNA binding, primary screen, biochemical, fluorescence polarization, labeled oligonucleotide (AID 1185). The note with it: 15 min, higher = more signal, called active from +8 up or from −8 down. (In fluorescence polarisation assays a small probe gives low polarisation when free and higher when bound to something large.)
Sequence of Homeobox protein Hox-A13 (Mus musculus) (Q62424 whole entry, looked up): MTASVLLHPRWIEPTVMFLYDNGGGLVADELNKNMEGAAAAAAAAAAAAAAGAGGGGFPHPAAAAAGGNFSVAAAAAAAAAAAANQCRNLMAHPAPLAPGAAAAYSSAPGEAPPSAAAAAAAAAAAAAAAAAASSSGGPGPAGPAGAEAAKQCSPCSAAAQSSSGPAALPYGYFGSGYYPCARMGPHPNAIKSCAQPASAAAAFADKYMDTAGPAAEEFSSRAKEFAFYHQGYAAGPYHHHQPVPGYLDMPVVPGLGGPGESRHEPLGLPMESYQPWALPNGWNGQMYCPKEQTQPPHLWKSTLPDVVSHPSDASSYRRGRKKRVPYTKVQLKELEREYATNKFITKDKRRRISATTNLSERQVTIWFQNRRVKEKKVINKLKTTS

Experiment [15] in a line: inhibitors of hydroxyurea-induced Chk1 phosphorylation, primary screen, imaging, HeLa, phospho-Chk1 antibody, percent positive cells (AID 1186). The note with it: hydroxyurea-induced phospho-Chk1 immunofluorescence imaging, higher = more signal.
Experiment [16] in a line: inhibitors of hydroxyurea-induced Chk1 phosphorylation, primary screen, imaging, HeLa, phospho-Chk1 nuclear intensity (AID 1187). The note with it: hydroxyurea-induced phospho-Chk1 immunofluorescence imaging, higher = more signal.

Sequence of E3 ubiquitin-protein ligase XIAP (Homo sapiens) (P98170 whole entry, looked up): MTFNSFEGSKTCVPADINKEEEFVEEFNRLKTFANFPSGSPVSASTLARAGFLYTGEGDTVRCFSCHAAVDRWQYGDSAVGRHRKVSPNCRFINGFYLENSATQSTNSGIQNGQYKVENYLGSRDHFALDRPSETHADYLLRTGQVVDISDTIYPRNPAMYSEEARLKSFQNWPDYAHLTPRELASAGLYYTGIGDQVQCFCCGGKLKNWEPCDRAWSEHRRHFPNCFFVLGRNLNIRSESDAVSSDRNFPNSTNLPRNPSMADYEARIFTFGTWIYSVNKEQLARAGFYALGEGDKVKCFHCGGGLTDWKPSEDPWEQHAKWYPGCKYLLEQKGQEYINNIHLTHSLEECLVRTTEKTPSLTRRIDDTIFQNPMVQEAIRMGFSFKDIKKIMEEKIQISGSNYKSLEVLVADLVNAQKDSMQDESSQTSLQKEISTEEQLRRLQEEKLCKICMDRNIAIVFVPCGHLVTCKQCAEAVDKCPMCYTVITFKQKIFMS
Sequence of Dihydroorotate dehydrogenase (quinone), mitochondrial (Plasmodium falciparum (isolate 3D7)) (Q08210 whole entry, looked up): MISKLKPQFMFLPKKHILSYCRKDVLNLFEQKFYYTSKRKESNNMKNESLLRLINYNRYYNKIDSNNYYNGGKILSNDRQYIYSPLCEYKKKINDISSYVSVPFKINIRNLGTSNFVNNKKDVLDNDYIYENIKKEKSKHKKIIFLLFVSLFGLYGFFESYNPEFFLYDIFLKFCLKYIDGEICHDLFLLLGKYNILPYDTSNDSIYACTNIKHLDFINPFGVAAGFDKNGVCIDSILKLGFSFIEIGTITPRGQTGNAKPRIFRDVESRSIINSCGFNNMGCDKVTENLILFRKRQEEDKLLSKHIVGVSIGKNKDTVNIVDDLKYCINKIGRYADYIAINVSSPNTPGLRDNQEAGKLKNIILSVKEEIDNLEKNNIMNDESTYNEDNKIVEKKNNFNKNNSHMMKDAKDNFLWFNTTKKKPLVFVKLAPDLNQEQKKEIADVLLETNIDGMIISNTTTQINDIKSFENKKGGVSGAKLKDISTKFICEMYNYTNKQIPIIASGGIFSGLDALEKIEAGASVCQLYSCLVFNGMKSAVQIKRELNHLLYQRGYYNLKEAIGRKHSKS

On to `C=CC[C@]1(C(=O)O)N=C(c2ccc(OCCCO)cc2)O[C@H]1c1ccccc1CN=[N+]=[N-]`, for which the z-score was 0.13 in experiment [1]; -0.518 (inactive) in [2]; -2.6 (inactive) in experiment [3]; -0.555 (inactive) in experiment [5]; 0.363 (inactive) in experiment [6]; 0.104 (inactive) in experiment [7]. Besides, the z-score was 0.619 (inactive) in [8]; -0.728 in experiment [9]; 0.797 in [13]; -5.35 (inactive) in [14]; 0.341 (inactive) in [15]; -0.0268 (inactive) in experiment [16]. The composite z-score was 0.381 (inactive) in [4], 0.117 in experiment [10], 1 (inactive) in experiment [11] and -0.76 in experiment [12].

With `O=C1OCC=C[C@H]2OC34C=CCN(CCN5CCOCC5)C(=O)[C@H]3N(CCCCCCO)C(=O)[C@@H]4[C@@H]12` (some centres undefined), the z-score was -0.151 in experiment [1]; -0.0603 (inactive) in experiment [2]; 0.501 (inactive) in experiment [3]; -0.677 (inactive) in experiment [5]; -0.762 (inactive) in experiment [6]; -0.193 (inactive) in experiment [7]. For the same molecule, the z-score was 0.0937 (inactive) in experiment [8]; 0.406 in experiment [9]; -0.448 in experiment [13]; -7.09 (inactive) in experiment [14]; -1.52 (inactive) in [15]; -1.21 (inactive) in [16]. Besides, the composite z-score in experiment [4] was -1.97 (inactive); in experiment [10], 0.232; in experiment [11], 0.304 (inactive); in experiment [12], -0.291.

As to `C=CCOC(=O)[C@H]1[C@@H]2C(=O)O[C@@H](c3ccccc3)[C@@H](c3ccccc3)N2[C@@H](c2ccc(OCCOC(=O)[C@@H]3C[C@@H]4C(=O)NCC(=O)N4[C@@H]3c3ccc(O)cc3)cc2)[C@]12C(=O)Nc1ccc(I)cc12`, the z-score is -0.247 in experiment [1]; 0.528 (inactive) in experiment [2]; -0.897 (inactive) in experiment [3]; 2.27 (inactive) in [5]; 0.305 (inactive) in experiment [6]; -0.641 (inactive) in experiment [7]. Further, the z-score was -0.51 (inactive) in experiment [8]; -0.433 in experiment [9]; -1.11 in [13]; 0.274 (inactive) in [14]; 0.147 (inactive) in experiment [15]; 0.192 (inactive) in [16]. The composite z-score in [4] was 0.31 (inactive); in [10], -0.0066; in experiment [11], 0.2 (inactive); in [12], 0.825.

As to `Cc1cc(C)c(C(O)C2C=CC3C(=O)NC(=O)C3N2Nc2ccccn2)c(C)c1` (centres undefined), the z-score is -1.25 in experiment [1]; 0.705 (inactive) in experiment [2]; -1.78 (inactive) in [3]; 0.9 (inactive) in [5]; 0.276 (inactive) in experiment [6]; -0.579 (inactive) in experiment [7]. For the same molecule, the z-score in [8] is -0.342 (inactive); in experiment [9], -0.68; in experiment [13], -0.261; in experiment [14], -3.34 (inactive); in experiment [15], 0.321 (inactive); in [16] it was -0.0098 (inactive). The composite z-score was 1.41 (inactive) in [4], 0.203 in [10], 0.702 (inactive) in experiment [11] and 0.103 in experiment [12].

Consider `COC(=O)c1c2oc(c1C(=O)OC)C(=O)N[C@H](Cc1ccccc1)Cn1nncc1C1(CCCCC1)NC(=O)N[C@H](CO)CC2`, for which the z-score was 1.09 in experiment [1]; 0.916 (inactive) in experiment [2]; 2.4 (inactive) in experiment [3]; 1.27 (inactive) in experiment [5]; 0.416 (inactive) in experiment [6]; 0.157 (inactive) in [7]. The z-score was 0.402 (inactive) in [8]; 2.19 in experiment [9]; 1.06 in [13]; -2.22 (inactive) in experiment [14]; -0.971 (inactive) in experiment [15]; -0.939 (inactive) in [16]. Besides, the composite z-score in [4] is 0.112 (inactive); in [10], 0.0859; in experiment [11] it was 0.152 (inactive); in experiment [12], -0.0356.

Turning to `CCOC(=O)C1=CC[C@@H](c2cccc(Cl)c2)N(S(=O)(=O)c2ccc(C)cc2)[C@H]1c1ccc(C#N)cc1`, the z-score in experiment [1] was 0.697; in experiment [2], 2.09 (inactive); in experiment [3], -0.39 (inactive); in [5], 1.68 (inactive); in [6], 0.834 (inactive); in experiment [7] it was -0.905 (inactive). Also, the z-score was -0.314 (inactive) in experiment [8]; -1.42 in experiment [9]; -2.12 in experiment [13]; 1.05 (inactive) in experiment [14]; 0.645 (inactive) in experiment [15]; -0.118 (inactive) in experiment [16]. The composite z-score was 0.21 (inactive) in [4], -0.38 in experiment [10], 0.197 (inactive) in experiment [11] and 0.73 in experiment [12].

Regarding `CN1C(=O)C2C=CC(C(O)C3=C[C@H]4C[C@@H](C3)C4(C)C)N(Nc3ccc([N+](=O)[O-])cc3[N+](=O)[O-])C2C1=O` (some centres undefined), the z-score is -0.241 in [1]; 0.473 (inactive) in experiment [2]; -0.569 (inactive) in experiment [3]; 0.434 (inactive) in experiment [5]; 1 (inactive) in experiment [6]; -0.146 (inactive) in experiment [7]. Besides, the z-score in [8] was -0.476 (inactive); in [9], 0.116; in [13], 0.395; in experiment [14], -3.59 (inactive); in [15] it was -0.21 (inactive); in experiment [16] it was -0.257 (inactive). Further, the composite z-score is -0.0042 (inactive) in experiment [4], 0.772 in [10], 0.334 (inactive) in [11] and 0.704 in experiment [12].

As to `O=C(NCC(O)CO)[C@@]1(Cc2ccccc2)COC(c2ccc(OCCCO)cc2)=N1` (some centres undefined), the z-score in experiment [1] was 0.55; in [2] it was -0.339 (inactive); in [3], -0.322 (inactive); in [5], 0.385 (inactive); in experiment [6] it was 0.0962 (inactive); in [7] it was 0.187 (inactive). The z-score in experiment [8] was 0.276 (inactive); in experiment [9], 0.0244; in experiment [13], 0.945; in experiment [14], -5.97 (inactive); in [15] it was -0.036 (inactive); in experiment [16], 0.238 (inactive). Also, the composite z-score is -0.815 (inactive) in experiment [4], -0.135 in [10], -0.0623 (inactive) in experiment [11] and 0.464 in experiment [12].

With `O=C1O[C@@H](c2ccccc2)[C@@H](c2ccccc2)N2[C@@H](c3ccc(O)cc3)[C@]3(C(=O)Nc4ccc(C#CCCO)cc43)[C@@H](C(=O)N3CCCCCCC3)[C@H]12`, the z-score was -0.348 in experiment [1]; 0.176 (inactive) in [2]; -0.161 (inactive) in experiment [3]; 1.01 (inactive) in experiment [5]; 0.524 (inactive) in [6]; 0.0109 (inactive) in experiment [7]. For the same molecule, the z-score in [8] is -0.787 (inactive); in experiment [9], -0.53; in [13], -1.1; in experiment [14], 1.7 (inactive); in experiment [15], -0.149 (inactive); in [16] it was -0.56 (inactive). Further, the composite z-score is 1.29 (inactive) in experiment [4], 0.567 in [10], 0.868 (inactive) in experiment [11] and 0.876 in experiment [12].
